Reference: paper PMC5700166
Numbering of substitutions follows the chain as printed.

Experiments:
Assay in all cases: protein-binding microarray (PBM); PBM: ~300 nM protein, 6 mM HEPES pH 7.8, 80 mM KCl, 0.5 mM EDTA, 0.5 mM EGTA, 6% glycerol, 35 ng/ul poly-dIdC, 1% milk, 1 h, room temperature; Ap Aiptasia and Nv Nematostella (sea anemones) / Co Capsaspora / Aq Amphimedon (sponge) / Dm Drosophila / Hu human; RHD is the Rel homology domain; high values mean tight binding
Conditions in all cases: dsDNA, one strand shown
[1] = biological target: T1, GST-Ap-NF-kB RHD (Exaiptasia pallida (Aiptasia), UniProt A0A913YAJ5 2-422)
T1 sequence: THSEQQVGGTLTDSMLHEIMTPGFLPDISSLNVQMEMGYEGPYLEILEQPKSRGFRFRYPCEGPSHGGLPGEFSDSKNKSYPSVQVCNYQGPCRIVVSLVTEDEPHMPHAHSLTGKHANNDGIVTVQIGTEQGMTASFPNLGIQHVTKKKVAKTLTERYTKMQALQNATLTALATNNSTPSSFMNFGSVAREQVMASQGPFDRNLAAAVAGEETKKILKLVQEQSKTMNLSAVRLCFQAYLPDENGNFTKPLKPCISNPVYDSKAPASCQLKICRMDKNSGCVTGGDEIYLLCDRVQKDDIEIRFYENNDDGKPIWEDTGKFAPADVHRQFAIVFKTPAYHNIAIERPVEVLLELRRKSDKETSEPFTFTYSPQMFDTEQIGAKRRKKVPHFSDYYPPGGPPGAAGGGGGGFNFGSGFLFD

[2] = biological target: T2, GST-Nv-NF-kB (Cys allele) (Nematostella vectensis, UniProt E5G601 2-411)
T2 sequence: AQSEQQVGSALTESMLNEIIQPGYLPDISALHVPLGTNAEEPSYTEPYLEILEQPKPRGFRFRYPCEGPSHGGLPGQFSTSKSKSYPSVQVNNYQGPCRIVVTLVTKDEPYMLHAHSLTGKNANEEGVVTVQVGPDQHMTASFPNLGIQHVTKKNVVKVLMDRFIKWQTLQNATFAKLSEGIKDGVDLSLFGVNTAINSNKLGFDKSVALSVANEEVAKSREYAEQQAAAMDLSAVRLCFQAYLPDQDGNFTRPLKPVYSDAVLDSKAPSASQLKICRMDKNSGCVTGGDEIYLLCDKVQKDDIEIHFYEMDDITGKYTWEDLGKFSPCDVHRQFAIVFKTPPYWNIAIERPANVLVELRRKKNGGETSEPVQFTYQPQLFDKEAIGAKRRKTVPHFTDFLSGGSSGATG

[3] = biological target: T3, GST-Nv-NF-kB (Ser allele) (Nematostella vectensis, UniProt A7UNT2 2-411)
T3 sequence: T2 sequence with Q21R, C66S, S207N, E215Q, V217A, E225K, A268E, D399E

[4] = biological target: T4, GST-Co-NF-kB (Capsaspora owczarzaki, UniProt F1ARL5 200-546)
T4 sequence: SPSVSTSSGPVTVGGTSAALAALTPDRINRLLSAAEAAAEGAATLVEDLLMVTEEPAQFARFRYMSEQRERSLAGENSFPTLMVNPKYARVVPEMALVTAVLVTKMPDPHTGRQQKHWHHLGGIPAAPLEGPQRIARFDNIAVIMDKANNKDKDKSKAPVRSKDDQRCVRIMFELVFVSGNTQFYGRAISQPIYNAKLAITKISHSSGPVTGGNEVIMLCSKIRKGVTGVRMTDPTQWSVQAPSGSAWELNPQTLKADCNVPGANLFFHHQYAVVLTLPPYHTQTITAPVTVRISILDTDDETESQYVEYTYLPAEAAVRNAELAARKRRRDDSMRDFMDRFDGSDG

[5] = biological target: T5, GST-Dm-Relish (Drosophila melanogaster, UniProt Q94527 99-473)
T5 sequence: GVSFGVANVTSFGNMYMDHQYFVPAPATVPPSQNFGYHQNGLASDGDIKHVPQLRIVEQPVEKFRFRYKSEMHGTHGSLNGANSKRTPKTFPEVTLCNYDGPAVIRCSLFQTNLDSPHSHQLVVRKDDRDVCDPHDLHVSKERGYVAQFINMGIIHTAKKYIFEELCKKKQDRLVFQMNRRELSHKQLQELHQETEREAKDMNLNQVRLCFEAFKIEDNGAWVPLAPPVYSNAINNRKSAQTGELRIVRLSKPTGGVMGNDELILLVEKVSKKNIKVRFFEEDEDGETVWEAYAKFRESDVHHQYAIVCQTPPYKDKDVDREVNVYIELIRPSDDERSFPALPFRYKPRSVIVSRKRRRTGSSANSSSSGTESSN

[6] = biological target: T6, GST-Aq-NF-kB (Amphimedon queenslandica, UniProt A9Y5G7 2-389)
T6 sequence: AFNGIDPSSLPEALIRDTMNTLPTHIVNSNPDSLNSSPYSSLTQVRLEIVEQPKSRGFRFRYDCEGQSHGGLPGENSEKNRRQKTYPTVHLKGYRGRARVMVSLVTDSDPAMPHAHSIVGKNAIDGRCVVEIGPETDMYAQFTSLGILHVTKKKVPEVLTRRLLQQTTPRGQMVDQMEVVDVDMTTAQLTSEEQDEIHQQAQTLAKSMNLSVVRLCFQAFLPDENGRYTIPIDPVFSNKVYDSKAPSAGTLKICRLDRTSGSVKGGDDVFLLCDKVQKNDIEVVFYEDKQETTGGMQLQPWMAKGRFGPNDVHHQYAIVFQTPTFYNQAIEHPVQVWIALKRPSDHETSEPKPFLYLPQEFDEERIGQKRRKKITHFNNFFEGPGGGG

[7] = biological target: GST-Hu-p50 (Homo sapiens, UniProt P19838 7-356)
GST-Hu-p50, sequence (P19838 7-356): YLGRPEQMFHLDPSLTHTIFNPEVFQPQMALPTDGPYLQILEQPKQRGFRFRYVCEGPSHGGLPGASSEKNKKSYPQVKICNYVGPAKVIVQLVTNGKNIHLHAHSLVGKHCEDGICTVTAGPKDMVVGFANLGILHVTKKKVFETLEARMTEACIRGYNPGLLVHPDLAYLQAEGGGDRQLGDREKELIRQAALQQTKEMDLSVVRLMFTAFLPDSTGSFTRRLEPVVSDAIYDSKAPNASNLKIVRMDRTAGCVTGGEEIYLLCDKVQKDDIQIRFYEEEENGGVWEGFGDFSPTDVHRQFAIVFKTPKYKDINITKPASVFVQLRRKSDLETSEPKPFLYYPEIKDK

| Sequence | binding signal [1] | binding signal [2] | binding signal [3] | binding signal [4] | binding signal [5] | binding signal [6] | binding signal [7] |
| --- | --- | --- | --- | --- | --- | --- | --- |
| CCGATTAACATCAGGGGGGCGCATGATGTTAATCGGGTCTTGATTCGCTTGACGCTGCTG | 3.86 z-score | 3.14 z-score | 3.06 z-score | 3.25 z-score | 4.09 z-score | 4.07 z-score | 4.13 z-score |
| CCGATTAACATCAAAGACCCCCCTGATGTTAATCGGGTCTTGATTCGCTTGACGCTGCTG | 6.11 z-score | 4.15 z-score | 4.24 z-score | 3.36 z-score | 7.07 z-score | 5.33 z-score | 4.3 z-score |
| CCGATTAACATCAGGATTCCCCATGATGTTAATCGGGTCTTGATTCGCTTGACGCTGCTG | 9.56 z-score | 9.44 z-score | 8.33 z-score | 6.71 z-score | 8.76 z-score | 6.46 z-score | 5.89 z-score |
| CCGATTAACATCAGGGGAATACCTGATGTTAATCGGGTCTTGATTCGCTTGACGCTGCTG | 9.84 z-score | 11.8 z-score | 10.1 z-score | 5.97 z-score | 9.67 z-score | 10.5 z-score | 6.93 z-score |
| CCGATTAACATCAAAAATACCCATGATGTTAATCGGGTCTTGATTCGCTTGACGCTGCTG | 4.63 z-score | 6.47 z-score | 6.31 z-score | 2.49 z-score | 5.48 z-score | 5.67 z-score | 5.58 z-score |
| CCGATTAACATCAATCACCCCCCTGATGTTAATCGGGTCTTGATTCGCTTGACGCTGCTG | 4.05 z-score | 4.27 z-score | 4.76 z-score | 4.97 z-score | 4.64 z-score | 5.36 z-score | 4.4 z-score |
| CCGATTAACATCAATAATTTCCCTGATGTTAATCGGGTCTTGATTCGCTTGACGCTGCTG | 4.38 z-score | 6.39 z-score | 7.05 z-score | 4.82 z-score | 3.45 z-score | 5.17 z-score | 5 z-score |
| CCGATTAACATCAGGGGGGTTAATGATGTTAATCGGGTCTTGATTCGCTTGACGCTGCTG | 4.64 z-score | 4.44 z-score | 4.14 z-score | 3.92 z-score | 6.25 z-score | 4.51 z-score | 4.97 z-score |
| CCGATTAACATCAAGGGGTTCCCTGATGTTAATCGGGTCTTGATTCGCTTGACGCTGCTG | 4.99 z-score | 3.32 z-score | 2.15 z-score | 2.13 z-score | 9.46 z-score | 5.11 z-score | 3.25 z-score |
| CCGATTAACATCAAGAATCCCCTTGATGTTAATCGGGTCTTGATTCGCTTGACGCTGCTG | 7.94 z-score | 9.47 z-score | 10.9 z-score | 2.64 z-score | 8.39 z-score | 7.11 z-score | 7.63 z-score |
| CCGATTAACATCAGGGGGTTTTATGATGTTAATCGGGTCTTGATTCGCTTGACGCTGCTG | 9.65 z-score | 9.57 z-score | 10.2 z-score | 3.52 z-score | 10 z-score | 8.21 z-score | 7.82 z-score |
| CCGATTAACATCAGACATTCCCCTGATGTTAATCGGGTCTTGATTCGCTTGACGCTGCTG | 7.03 z-score | 8.78 z-score | 8.26 z-score | 5.38 z-score | 4.78 z-score | 6.59 z-score | 5.51 z-score |
| CCGATTAACATCAAAATTCCCTATGATGTTAATCGGGTCTTGATTCGCTTGACGCTGCTG | 4.89 z-score | 8.05 z-score | 7.32 z-score | 3.27 z-score | 5.2 z-score | 6.99 z-score | 5.69 z-score |
| CCGATTAACATCAAATTGTCCCCTGATGTTAATCGGGTCTTGATTCGCTTGACGCTGCTG | 4.64 z-score | 5.87 z-score | 6.62 z-score | 6.08 z-score | 2.6 z-score | 4.84 z-score | 4.96 z-score |
| CCGATTAACATCAACGAAACCCCTGATGTTAATCGGGTCTTGATTCGCTTGACGCTGCTG | 3.65 z-score | 2.45 z-score | 2.84 z-score | 1.39 z-score | 4.41 z-score | 2.77 z-score | 3.87 z-score |
| CCGATTAACATCAAAATATCCCCTGATGTTAATCGGGTCTTGATTCGCTTGACGCTGCTG | 8.8 z-score | 9.37 z-score | 11 z-score | 5.38 z-score | 8.53 z-score | 7.25 z-score | 7.09 z-score |
| CCGATTAACATCAAGGGGGGGTGTGATGTTAATCGGGTCTTGATTCGCTTGACGCTGCTG | 4.34 z-score | 2.8 z-score | 3.53 z-score | 4.12 z-score | 4.4 z-score | 3.77 z-score | 4.28 z-score |
| CCGATTAACATCAGGCGATCCCCTGATGTTAATCGGGTCTTGATTCGCTTGACGCTGCTG | 5.05 z-score | 4.17 z-score | 5.07 z-score | 1.58 z-score | 6.53 z-score | 5.06 z-score | 3.98 z-score |
| CCGATTAACATCACAAATTACCCTGATGTTAATCGGGTCTTGATTCGCTTGACGCTGCTG | 3.66 z-score | 5.32 z-score | 5.44 z-score | 3.35 z-score | 3.01 z-score | 4.95 z-score | 4.07 z-score |
| CCGATTAACATCAGGGGGAAGTATGATGTTAATCGGGTCTTGATTCGCTTGACGCTGCTG | 5.44 z-score | 6.23 z-score | 7.96 z-score | 8.17 z-score | 5.72 z-score | 5.16 z-score | 5.57 z-score |
| CCGATTAACATCAGAAATCCCCATGATGTTAATCGGGTCTTGATTCGCTTGACGCTGCTG | 8.63 z-score | 9.17 z-score | 9.84 z-score | 4.52 z-score | 8.03 z-score | 6.3 z-score | 6.99 z-score |
| CCGATTAACATCAGGGGGTAACATGATGTTAATCGGGTCTTGATTCGCTTGACGCTGCTG | 4.79 z-score | 3.69 z-score | 4.43 z-score | 7.22 z-score | 2.49 z-score | 3.72 z-score | 4.06 z-score |
| CCGATTAACATCAGGGGTAACCCTGATGTTAATCGGGTCTTGATTCGCTTGACGCTGCTG | 4.06 z-score | 2.99 z-score | 2.19 z-score | 4.77 z-score | 4.12 z-score | 5.1 z-score | 3.1 z-score |
| CCGATTAACATCAGGGGAAGCTATGATGTTAATCGGGTCTTGATTCGCTTGACGCTGCTG | 4.87 z-score | 5.26 z-score | 6.8 z-score | 6.23 z-score | 3.04 z-score | 3.92 z-score | 4.77 z-score |
